From PubChem BioAssay
ATXN2 expr inh: ATXN2 expression inhibition; Potency, µM (series often up to 57 µM), inactives show at the top dose activity change, negative = inhibition, most hits filed as inhibitors; 360,000 tested, 0.72% active; HEK-293 ATXN2-luciferase reporter, luminescence, 24 h; further: potency means the concentration at half of the fitted maximal effect; on the % scale 0 is the no-effect control and ±100 the full control effect; nearly all actives have a fitted effect of over 55% in size
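qHTS (up to 57 uM final) was run with 24 h compound exposure of reporter cells at 37 °C. Each well was multiplexed: SteadyGlo luminescence measured ATXN2-luciferase expression after a fluorogenic Gly-Phe-AFC viability readout (25 uM final).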
TGFb inhibitor: TGF-b pathway inhibition. 410,000 tested, 1.2% active. AID 588855. HepG2 CAGA-GFP TGF-b/SMAD3 reporter, GFP fluorescence, 18 h; TGF-beta stimulated, 500 pg/mL final. Potency, µM (top dose mostly 46.1 µM), inactives show at the highest dose activity, negative = inhibition, most hits filed as inhibitors; further: potency means the concentration at half of the fitted maximal effect; on the % scale 0 is the no-effect control and ±100 the full control effect; nearly all actives have a fitted effect of over 65% in size
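TGF-beta reporter screen: HEPG2 CAGA-GFP, 1% FBS, 500 pg/mL TGF-beta final, 18 h; per-cell GFP summed per well; curves fitted and categorized by class.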
HepG2 tox: kills HepG2 cells in TGF-b inhibitor counter-screen; HepG2 CAGA-GFP viability, ATP luminescence, 18 h; Potency, µM (highest dose often 46.1 µM), without a hit: at the top dose activity change, negative = cytotoxicity, usual class: cytotoxic; 410,000 tested, 0.76% active; AID 588856; further: potency means the concentration at half of the fitted maximal effect
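HepG2 CAGA-GFP cells (1000/well, DMEM with 1% FBS) received compound, then TGF-beta at 500 pg/mL final, and were incubated 18 hours at 37 degrees C. Viability was read by CellTiter-Glo luminescence. Media-only wells were set as complete cell-killing and DMSO as no toxicity.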
IL-1B inflam inh: blocks inflammasome-driven IL-1 beta release. 360,000 tested, 4.7% active. THP-1 LPS/ATP IL-1B secretion, AlphaLISA, 16 h; hits give low values. activity change, % at 57.5 µM; in the data active means activity change below about -50%; inconclusive means mostly about -30% to -49%; further: on the % scale 0 is the no-effect control and ±100 the full control effect
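THP-1 cells pretreated 1 hr with compounds (up to 57.5 uM final), then stimulated with LPS (250 ng/mL final) plus ATP (1.25 mM final); secreted IL-1B measured by AlphaLISA after 16 hr, decreased signal indicating inhibition.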
S2 tox: cell viability loss in ATXN counter-screen; AID 651635; S2 cells (HEK-293 line with an ATXN2-luciferase reporter) viability, CellTiter-Fluor protease fluorescence, 24 h; Potency, µM (doses to about 56.7 µM), usual class: cytotoxic; 400,000 tested, 0.49% active; further: potency means the concentration at half of the fitted maximal effect; nearly all actives have a fitted effect of over 40% in size
The depositor's hits bear a star; i = inactive; ? = inconclusive; . = no result given; ! = a repeat was not active; [ ] = dose if it differs, or a comment. This is a sample that favours compounds with a hit; in the whole collection about 5.7% have one here. Unless noted, the call rests on the fitted dose curve; in most records, active means well fitted curve in the direction sought with a large enough effect; inconclusive means small, poorly fitted or top-dose-only effect, or another doubt; inactive means no such curve, though single readings can be large; an effect the other way counts as inactive or inconclusive.

SMILES	ATXN2 expr inh	TGFb inhibitor	HepG2 tox	IL-1B inflam inh	S2 tox
COc1cc(/C=C/C(=O)c2c(O)n(CCc3ccccc3)c(=O)[nH]c2=O)ccc1O	-1%	0%	-6%	-99*	?
COc1cc2c(cc1OC)C1C(=O)c3ccc4c(c3OC1CO2)CC(C(C)C)O4 (configuration not stated)	?	?	-24%	-68*	i
Fc1ccc(CNCCc2ccccc2F)cc1	2%	0%	-3%	-27	i
O=C(CN1CC=C(c2ccccc2)CC1)Nc1c(Cl)cccc1Cl	-11%	-14%	-1%	-16	?
CCC(C)C1NC(=O)C(NC(=O)C(CC(C)C)N(C)C(=O)C2CCCN2C(=O)C(C)O)C(C)OC(=O)C(Cc2ccc(OC)cc2)N(C)C(=O)C2CCCN2C(=O)C(CC(C)C)NC(=O)[C@H](C)C(=O)[C@H](C(C)C)OC(=O)CC1O (some centres not stated)	?	-104%	-2%	-100*	0.013µM*
CCCCn1nnnc1C(CCc1ccccc1)N1CCC(n2c(=O)[nH]c3ccccc32)CC1 (configuration not stated)	?	?	1%	-56*	?
CC[C@@H](O)C[C@H]1CCC[C@@]2(C[C@@H]3OC(=O)/C=C/[C@@](C)(O)[C@@H](O)[C@H](C)[C@@H](O)[C@H](OC4CCC(N(C)C)C(C)O4)[C@@H](O)[C@](C)(O)CCCCC/C=C/[C@@H]4CC(C)(C)O[C@@]4(O)C[C@H](O2)[C@H]3C)O1 (some centres not stated)	?	-67%	-19%	-56*	.
COc1ccc(-c2nn3c(=O)cc(CN4CCN(S(=O)(=O)c5ccc(C)cc5)CC4)nc3s2)cc1	4%	-22%	-4%	.	?
COc1ccc(C2CN(C)CC2C(=O)c2ccc(F)cc2)cc1Cl (configuration not stated)	-37%	-14%	-16%	-58*	i
COc1ccc(N2C(=O)/C(=C/c3cccs3)C(=O)NC2=S)cc1	?	-7%	-10%	3	?
Cc1cccc(C(=O)Nc2nnc(SCC(=O)NCc3ccco3)s2)c1	4%	?	-13%	-3	i
COc1ccc2ccccc2c1CNCCc1ccccc1	.	-10%	-61%	-55*	i
CCC(=O)Nc1ccc(Cl)c(Cl)c1	-7%	2%	1%	-9	i
COc1ccc(CC(C)NCCC(c2ccccc2)c2ccccc2)cc1 (configuration not stated)	.	?	-105%	-71*	?
Oc1ccc(Cl)cc1Cc1cc(Cl)ccc1O	28µM*!	?	-74%	2	?
Cc1cccc(-n2nc(C)c(C(=O)N3CCN(c4ccccc4)CC3)c2-n2cccc2)c1	.	?	-13%	.	.
CCc1ccc(NC(=O)c2ccc(F)c(S(=O)(=O)N3CCC4(CC3)OCCO4)c2)cc1	.	?	-3%	.	.
C[C@@H]1CN([C@H](C)CO)S(=O)(=O)c2ccc(C#Cc3cccc(F)c3)cc2O[C@@H]1CN(C)C(=O)CN1CCOCC1	?	?	-41%	?	20µM*
CC(C)Oc1ccc(CCN)cc1Cl	-10%	7%	12%	4	?
O=S(=O)(F)Cc1ccccc1	30%	.	.	.	.
O=C(c1ccc(Cl)cc1)C1CCCN(Cc2cccc3cccnc23)C1 (configuration not stated)	?	?	-34%	-50*	i
COc1cc2nc(CN3CC=C(c4ccccc4)CC3)[nH]c(=O)c2cc1OC	1µM*	?	-31%	-24	i
On1ccccc1=S	0.28µM*	0.28µM*	1µM*	-107*	0.32µM*
C/C1=C\[C@@H](C)C/C=C/[C@H]2[C@@H]3O[C@]3(C)[C@@H](C)[C@H]3[C@H](Cc4c[nH]c5ccccc45)NC(=O)[C@]32C(=O)/C=C/C(=O)[C@@H]1O	?	2.8µM*	-98%	-105*	32µM*
Cc1cc(NC(=O)CCl)on1	?	0%	-10%	-106*	?
SMILES	ATXN2 expr inh	TGFb inhibitor	HepG2 tox	IL-1B inflam inh	S2 tox
NC(Cc1ccc(Cl)cc1)c1csc(Nc2ccccn2)n1 (configuration not stated)	22µM*	?	-106%	-66*	?
O=C(NCc1ccc(Cl)cc1)C1CCN(C(=O)c2cnn(-c3ccccc3)c2-n2cccc2)CC1	?	?	-28%	.	i
COc1ccc(-n2nnnc2C(c2ccccc2OC(F)(F)F)N2CCC3(CC2)C(=O)NCN3c2ccccc2)cc1 (configuration not stated)	?	11µM*	-32%	0	.
Cc1ccc(N2C(=O)NC(=O)/C(=C\c3cc(C)n(-c4sc5c(c4C#N)CCCC5)c3C)C2=O)cc1	?	?	-34%	-84*	i
CC1CCCC(NC(=O)COC(=O)c2cn(C)c3ccccc23)C1C (configuration not stated)	-7%	-14%	-4%	?	i
CCOc1ccc(N=Cc2c(O)n(-c3cc(C)cc(C)c3)c(=O)[nH]c2=O)cc1	5%	1%	-11%	1	i
C[C@]12Cc3cn[nH]c3C[C@@H]1CC[C@@H]1[C@H]2CC[C@@]2(C)[C@H]1CC[C@]2(C)O	-11%	.	.	.	.
Cn1nc(-c2ccc(C(=O)Nc3ccc(OC(F)(F)F)cc3)cc2)c2ccccc2c1=O	-33%	?	-20%	.	?
ClCCN(CCCl)c1ccc(/C=C/c2ccnc3ccccc23)cc1	.	-11%	-33%	.	.
CCOC(=O)[C@]12Cc3cc(C)ccc3[C@H]1N(C(C)C)C(=O)c1ccccc12	?	.	.	-113*	.
NC(Cc1ccc(F)cc1)c1csc(Nc2ccccn2)n1 (configuration not stated)	?	?	25µM*	-51*	i
COc1ccc(CCNC(=O)c2ccc3c(c2)N(Cc2cccc(Cl)c2)C(=O)CS3)cc1OC	?	0%	-17%	.	?
CCOC(=O)C(NC(=O)CCl)(Nc1ccc(C(O)(C(=O)OCC)C(F)(F)F)cc1)C(F)(F)F (configuration not stated)	8%	-8%	-7%	-89*	i
N#CC(C#N)=Cc1cccnc1	-9%	3%	-4%	-86*	i
COC(=O)c1nc(-c2ccc3c(n2)C(=O)C(N)=C(OC)C3=O)c(N)c(-c2ccc(OC)c(OC)c2O)c1C	?	?	-146%	-55*	?
